Drawing on PubChem BioAssay (NCI), this text covers growth for 14 molecules.

This is part of a sample that, as a whole, favours compounds with a hit. Of some 83,000 tested, about 20% had one in any assay.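 In brief: 96-well plates, 48 h treatment, single concentration, percent growth endpoint.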 A number with no mark means an inactive call. Calls of active or inactive are those of the source. How the source made its calls: active means growth percent below 10; inactive means the rest.

Test systems include NCI-H23 lung; NCI-H226 lung; NCI-H322M lung; HOP-62 NSCLC; NCI-H460 lung; NCI-H522 lung; A549/ATCC NSCLC; 786-0 renal; COLO 205 colon.
Common to all, as to assay: NCI-60 one-dose screen, 48 h (100 = growth as untreated, 0 = no growth, -100 = all killed)
Holding throughout (conditions): 10 µM unless noted

For `CNS(=O)(=O)c1ccc(Nc2ccc(C(F)(F)F)cc2)c(-c2cn(C)cn2)c1`, the growth was 72.9% in the assay with NCI-H23 lung; 48.8% in the assay with NCI-H226 lung; 59.1% in the assay with NCI-H322M lung; 95.3% with HOP-62 NSCLC; 33.7% in the assay with NCI-H460 lung; 36.5% in the assay with NCI-H522 lung. The growth in the assay on A549/ATCC NSCLC is 37.1%; in the assay on 786-0 renal, 61.2%; in the assay with COLO 205 colon, 53.1%.

With `NS(=O)(=O)c1ccc(CCNC(=O)CSc2ccc(-c3ccc(Br)cc3)nn2)cc1`, the growth with NCI-H23 lung was 47.2%; in the assay on NCI-H226 lung, 70.3%; in the assay on NCI-H322M lung it was 81.2%; in the assay with HOP-62 NSCLC, 75.9%; in the assay on NCI-H460 lung, 51.4%; in the assay on NCI-H522 lung, 52.9%. Also, the growth is 62% with A549/ATCC NSCLC, 75.3% in the assay on 786-0 renal and 83.6% with COLO 205 colon.

In the case of `CN(C)c1nc(NCCNS(=O)(=O)c2ccc(C3=Nc4c(N)nc(N)nc4NC(c4ccc(F)cc4)C3)cc2)nc(Nc2ccc(F)cc2)n1` (stereo unspecified), the growth was 64.5% in the assay on NCI-H23 lung; 53% with NCI-H226 lung; 63.3% in the assay on NCI-H322M lung; 72.4% in the assay with HOP-62 NSCLC; 21.7% with NCI-H460 lung; 42.1% in the assay on NCI-H522 lung. Moreover, the figures for the growth with A549/ATCC NSCLC, in the assay on 786-0 renal and with COLO 205 colon were 66.3%, 30.2% and 37.9%, respectively.

Regarding `CC12CC[C@@H]3[C@]4(C)COC(c5cn[nH]c5-c5cccc(Br)c5)O[C@@H]4CC[C@@]3(C)[C@@H]1CC(C1=CCOC1=O)O2` (stereo partly specified), the growth was 38% in the assay on NCI-H23 lung; 37.8% in the assay on NCI-H226 lung; 48.6% in the assay on NCI-H322M lung; 70.3% in the assay with HOP-62 NSCLC; 23.7% in the assay with NCI-H460 lung; 24.9% with NCI-H522 lung. Further, the results for the growth in the assay on A549/ATCC NSCLC, with 786-0 renal and in the assay with COLO 205 colon were 25%, 53.1% and 10.5%, respectively.

`COc1ccc(/C=C/c2nc3ccccc3c(=O)n2CC(=O)Nc2ccc(OC)cc2)cc1`: the growth is 53.9% with NCI-H23 lung; 61.1% with NCI-H226 lung; 83.3% with NCI-H322M lung; 51.7% in the assay with HOP-62 NSCLC; 50.8% in the assay with NCI-H460 lung; 70.3% in the assay with NCI-H522 lung. Further, the growth in the assay on A549/ATCC NSCLC is 46.9%; in the assay on 786-0 renal, -12.7% (active); in the assay on COLO 205 colon it was 87.8%.

For the molecule `CN(C)c1nc(NCCNS(=O)(=O)c2ccc(C3=Nc4c(N)nc(N)nc4NC(c4ccccc4)C3)cc2)nc(Nc2ccc(F)cc2)n1` (stereo unspecified), the growth in the assay on NCI-H23 lung was 58.6%; in the assay with NCI-H226 lung, 52.8%; in the assay on NCI-H322M lung, 58.4%; with HOP-62 NSCLC, 81.1%; in the assay with NCI-H460 lung, 25.9%; with NCI-H522 lung, 43.1%. Also, the growth in the assay on A549/ATCC NSCLC is 56.4%; in the assay with 786-0 renal it was 29.7%; with COLO 205 colon, 44%.

Turning to `O=C(CN1C(=O)/C(=C/c2ccccc2F)SC1=S)N1CCOCC1`, the growth is 89.1% in the assay on NCI-H23 lung; 66.5% in the assay on NCI-H226 lung; 90.3% with NCI-H322M lung; 119% with HOP-62 NSCLC; 102% in the assay on NCI-H460 lung; -83.2% (active) in the assay on NCI-H522 lung. Further, the values for the growth in the assay on A549/ATCC NSCLC, in the assay with 786-0 renal and in the assay with COLO 205 colon were 95.5%, 74.9% and 98.5%, respectively.

Consider `COc1c(F)ccc(C(=O)Nc2ccc3nc(NC(=O)C4CCCN(S(=O)(=O)c5ccc(Br)c(F)c5)C4)sc3c2)c1F` (stereo unspecified), for which the growth with NCI-H23 lung was 87.3%; in the assay with NCI-H226 lung, 80.8%; in the assay with NCI-H322M lung, 94.5%; in the assay on HOP-62 NSCLC, 105%; in the assay with NCI-H460 lung, 84.1%; in the assay on NCI-H522 lung, 81.9%. Also, the growth was 73.7% in the assay on A549/ATCC NSCLC, 52.7% in the assay with 786-0 renal and 81.8% in the assay with COLO 205 colon.

Regarding `Cn1cc(-c2cc(N)n3nc(-c4cn(C)c5ncc(Br)cc45)cc3n2)c2cc(Br)cnc21`, the growth in the assay on NCI-H23 lung was -31.1% (active); in the assay with NCI-H226 lung, 78%; in the assay on NCI-H322M lung, 69.1%; with HOP-62 NSCLC it was 48.3%; in the assay with NCI-H460 lung, -65.6% (active); in the assay on NCI-H522 lung it was 51.2%. Moreover, the growth in the assay on A549/ATCC NSCLC was -22.3% (active); with 786-0 renal, -40.8% (active); in the assay on COLO 205 colon, 12.3%.

Turning to `CC(=O)/C=C/c1cccc2c1C(=O)NC(C)(c1cc3cc(Br)ccc3oc1=O)N2` (stereo unspecified), the growth in the assay with NCI-H23 lung is 17.9%; in the assay on NCI-H226 lung, 34.3%; in the assay with NCI-H322M lung, 52.5%; with HOP-62 NSCLC it was 50%; in the assay on NCI-H460 lung it was 51.9%; with NCI-H522 lung, 26.8%. The growth in the assay on A549/ATCC NSCLC is 55.1%; with 786-0 renal, 33.2%; in the assay with COLO 205 colon, 79.6%.

For `COc1ccc(-c2ccnc(SCc3cc4ccccc4[nH]c3=O)n2)cc1OC`, the growth in the assay with NCI-H23 lung is 15.6%; with NCI-H226 lung, -23.1% (active); in the assay with NCI-H322M lung it was -51.5% (active); in the assay with HOP-62 NSCLC, -53.5% (active); in the assay on NCI-H460 lung, 8.25% (active); in the assay on NCI-H522 lung it was -21.2% (active). The figures for the growth with A549/ATCC NSCLC, with 786-0 renal and in the assay on COLO 205 colon were 11.7%, -25.4% (active) and 4.51% (active), respectively.

Turning to `Cc1ccc(C2=NN(c3nc(-c4cc5ccccc5oc4=O)cs3)C(c3ccc(C)cc3)C2)cc1` (stereo unspecified), the growth was 95.6% in the assay on NCI-H23 lung; 88.8% in the assay with NCI-H226 lung; 102% in the assay on NCI-H322M lung; 91.2% in the assay on HOP-62 NSCLC; 120% with NCI-H460 lung; 100% in the assay on NCI-H522 lung. For the same molecule, the growth in the assay on A549/ATCC NSCLC was 109%; in the assay on 786-0 renal, 110%; in the assay with COLO 205 colon, 111%.

Consider `Cc1ccc(-c2nc(Nc3ccccc3S(N)(=O)=O)c3ccccc3n2)cc1`, for which the growth with NCI-H23 lung is 68.2%; in the assay on NCI-H226 lung it was 59.1%; with NCI-H322M lung it was 80.2%; in the assay with HOP-62 NSCLC it was 86.8%; with NCI-H460 lung it was 70.2%; with NCI-H522 lung, 81.4%. The values for the growth in the assay with A549/ATCC NSCLC, in the assay on 786-0 renal and with COLO 205 colon were 71%, 32.1% and 98.7%, respectively.

`COc1ccc2c(c1)c(-c1cc3nc(-c4cn(C)c5ncccc45)cc(N)n3n1)cn2C`: the growth is 0.244% (active) in the assay on NCI-H23 lung; -16.6% (active) in the assay with NCI-H226 lung; -8.29% (active) with NCI-H322M lung; -25.8% (active) in the assay on HOP-62 NSCLC; -25.5% (active) with NCI-H460 lung; -78.4% (active) in the assay with NCI-H522 lung. In addition, the growth with A549/ATCC NSCLC is -30.6% (active); in the assay on 786-0 renal it was -92% (active); with COLO 205 colon, -74.1% (active).
